High-throughput results (PubChem)
Hits are enriched below; roughly 1.2% of the tested compounds scored in any of these assays.
RXFP1 agonist: agonists of human relaxin receptor RXFP1 | Q9HBX9 | HEK293T-RXFP1 cAMP TR-FRET, 30 min; response scale: percent of porcine relaxin response, buffer zero | Potency, µM (titrated, usually from 57.5 µM), most hits filed as activators | 370,000 tested, 0.3% active | AID 2676; active = well fitted activation curve with a large enough effect; inconclusive = small, poorly fitted or top-dose-only effect; note: nearly all actives have a fitted effect of over 60% in size
Target sequence (Q9HBX9 whole entry, looked up): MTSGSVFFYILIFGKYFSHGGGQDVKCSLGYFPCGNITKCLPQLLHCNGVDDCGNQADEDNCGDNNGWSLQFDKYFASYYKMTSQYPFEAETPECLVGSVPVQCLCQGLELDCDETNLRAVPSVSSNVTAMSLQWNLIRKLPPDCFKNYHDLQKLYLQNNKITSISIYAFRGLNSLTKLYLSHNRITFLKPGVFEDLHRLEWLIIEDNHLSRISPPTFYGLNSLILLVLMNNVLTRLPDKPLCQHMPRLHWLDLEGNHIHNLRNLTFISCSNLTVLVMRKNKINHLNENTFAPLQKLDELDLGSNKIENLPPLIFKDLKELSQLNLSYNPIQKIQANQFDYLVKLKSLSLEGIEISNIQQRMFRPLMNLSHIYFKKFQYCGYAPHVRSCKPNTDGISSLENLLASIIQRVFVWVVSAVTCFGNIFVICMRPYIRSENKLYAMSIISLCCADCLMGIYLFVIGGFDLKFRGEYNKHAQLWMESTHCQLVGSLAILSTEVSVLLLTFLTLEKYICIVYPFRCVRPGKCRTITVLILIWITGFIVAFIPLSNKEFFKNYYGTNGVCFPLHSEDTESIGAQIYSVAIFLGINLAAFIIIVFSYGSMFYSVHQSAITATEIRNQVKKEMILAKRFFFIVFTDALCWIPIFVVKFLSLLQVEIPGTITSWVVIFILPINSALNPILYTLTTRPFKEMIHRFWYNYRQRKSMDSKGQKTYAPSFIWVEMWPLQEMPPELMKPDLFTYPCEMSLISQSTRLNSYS
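Agonist response is measured as cAMP accumulation in an RXFP1-transfected HEK293T line under PDE4 inhibition. Values are scaled between buffer-only and 29 nM porcine relaxin, and EC50s come from standard Hill equation fits.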
RXFP1 antag: antagonists of human relaxin receptor RXFP1; Q9HBX9; HEK293-RXFP1, relaxin-stimulated cAMP HTRF, 30 min; active compounds read low; activity change, negative = inhibition, % at 57.5 µM; 350,000 tested, 0.59% active; AID 1259400;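 active = activity change of -60% or lower, but not beyond a set lower limit; inconclusive = change between -60% and -40%, or beyond the set limit; inactive = change above -40%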
pAkt inh: Akt phosphorylation inhibition. Neuro2A IGF-stimulated pAkt S473 HTRF, 20 min; active compounds read low. activity change, % for hits at 50 µM. 360,000 tested, 0.32% active; in the data active = activity change below about -80%; inconclusive = mostly about -51% to -80%
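Single-point screen (50 µM final compound) in Neuro2A cells stimulated 20 min with 6 nM IGF at 37 deg C. After lysis, Ser473-phosphorylated Akt read by HTRF (ex 330 nm, em 615/665 nm) as the 665/615 ratio.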
gsp antag: gsp mutant antagonism | gsp-mutant cells, cAMP HTRF, 30 min | AID 624288 | Potency, µM (top dose mostly 76.9 µM), usual class: inhibitors | 340,000 tested, 0.4% active; calls by dose curve; cell line not stated here;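 note: intracellular cAMP measured with PDE inhibitor Ro 20-1724 present during compound exposure; nearly all actives have a fitted effect of over 65% in size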
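Measurement of cellular cAMP by homogeneous time-resolved fluorescence following a 30 min compound exposure at 37C. The PDE inhibitor […] was present throughout; the assay buffer was DPBS with 0.05% BSA and 0.005% Tween 20.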
gsp agonist: gsp mutant agonism; AID 624287; gsp mutant cells, cAMP HTRF, 30 min; 340,000 tested, 0.13% active; Potency, µM (titrated, usually from 76.9 µM), usual class: activators; active = well fitted activation curve with a large enough effect; inconclusive = small, poorly fitted or top-dose-only effect, or another doubt; inactive = no such curve, though single readings can be large or run the other way; cell line not stated here;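 note: phosphodiesterase inhibitor Ro 20-1724 added with compounds to block cAMP breakdown; nearly all actives have a fitted effect of over 60% in size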
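Cells stably selected in G418 were plated at 2000/well, grown 16-24 hr, then given compounds in DMSO with the PDE inhibitor […] (300 uM solution added) for 30 min at 37C; cAMP was read by HTRF.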
Numbers stand for hits; – = inactive; ? = inconclusive; · = no result given; [ ] = remark or other dose.

SMILES	RXFP1 agonist	RXFP1 antag	pAkt inh	gsp antag	gsp agonist
COc1ccc(/C=C2\SC(=S)N(NS(=O)(=O)c3ccc(C)cc3)C2=O)c(OC)c1	–	–	–	50µM	–[15.4 µM]
CCCC(=O)N1c2nc(-c3ccco3)nn2C2(CCCCC2)[C@@H]2CCCC[C@@H]21	–	-66	·	·	·
COC(=O)c1c(NC(=S)Nc2ccc(CC(=O)O)cc2)sc(C)c1C	–	-63	–	–	?
CN(C)S(=O)(=O)Oc1cccc(C(=O)Nc2ccc(Cl)c(Cl)c2)c1	–	–	–	?	–
CCOC(=O)C1=C(C)N=C2SC(C)C(=O)N2C1c1ccc(OC(C)=O)c(OC)c1 (centres undefined)	–	–	-104%	–	–
CCOC(=O)CC(=O)CSc1ncnc2c1oc1ccccc12	0.79µM	–	–	?	?
COc1cc(NC(=O)Nc2cccc(-c3noc(C)n3)c2)cc(OC)c1OC	–	·	·	·	·
CCOC(=O)CSc1nc(=O)n2ccc(C)cc2n1	–	-71.9	–	–	?
O=C(NCc1n[nH]c(=S)n1-c1ccc(Cl)c(Cl)c1)c1ccc(S(=O)(=O)N2CCCCC2)cc1	–	-60	–	–	–
Clc1cccc(-n2ncc3c(NCCCN4CCOCC4)ncnc32)c1	–	–	·	·	·
O=C(CSc1nnc(-c2cccs2)n1-c1ccccc1)Nc1ccccc1	?	–	-92%	–	?
CCC(C(=O)NCCc1cc(OC)ccc1OC)n1nc(C)c2sc3ccccc3c2c1=O (centres undefined)	–	–	·	·	·
N#C/C(=C/c1ccc(Sc2nc3ccccc3[nH]2)o1)c1cccc(F)c1	–	–	–	35µM	–
COc1ccc(C(=O)N(CN2CCCC2=O)c2ccccc2OC)cc1OC	–	–	-111%	–	–
CCc1cc2c(N3CCN(c4ccccc4)CC3)ncnc2s1	–	–	–	50µM	–
CCOC(=O)c1cc(-c2ccccc2)n(-c2cccc(C(=O)NC(C)(C)C)c2)c1C	–	–	·	·	·
CCOC(=O)CNC(=O)CSc1nc(-c2ccc(C)cc2)ns1	–	–	–	11µM	–[15.4 µM]
Cc1ccc(-c2cn3c(n2)sc2cc(C(=O)NCCC4=CCCCC4)ccc23)c(C)c1	–	–	·	·	·
CCOc1ccccc1NC(=O)Nc1nnc(N(C)Cc2ccccc2)s1	–	–	·	·	·
CCCSCCCNC(=O)c1ccc2c(c1)nc1n2CCCCC1	–	–	·	·	·
C=C(C)Cn1c(CCn2c3ccccc3c3ccccc32)n[nH]c1=S	–	-65	–	–	–
CN(C)c1ccc(/C=N/n2c(-c3cccnc3)n[nH]c2=S)cc1	–	–	–	?	–
Cc1ccc(C(=O)O/N=C/c2c(Cl)n(C)c3ccccc23)cc1	–	–	-105%	–[15.4 µM]	–
CCn1c(/C=C/c2cc[n+](C)cc2)nc2ccccc21	28µM	–	–	–	?
Cc1ccc(OCCSCc2nc3ccccc3[nH]2)cc1	–	–	-98%	–	–
SMILES	RXFP1 agonist	RXFP1 antag	pAkt inh	gsp antag	gsp agonist
CC(c1ccccc1)C1CC(=O)N(c2ccc(C(=O)O)cc2)C1=O (centres undefined)	–	–	-81%	–	–
O=C(C1=C(O)C(=O)N(c2nccs2)C1c1ccccc1)c1cc2ccccc2o1 (centres undefined)	15.8µM	–	–	–	?
CCCCn1c(=O)c2oc3ccccc3c2n(CC(=O)Nc2cccc(Cl)c2C)c1=O	–	–	·	·	·
CC1CCCCC1NC(=O)COC(=O)c1c2c(nc3ccccc13)/C(=C\c1ccco1)CC2 (centres undefined)	·	-65	–	–	?
COc1ccc(OCCSc2nnnn2C2CCCCC2)cc1	–	–	–	–	–
O=C(N/N=C/c1ccccn1)c1ccc([N+](=O)[O-])cc1Cl	–	–	–	–	–
CCOC(=O)c1cccnc1	·	–	·	·	·
COc1ccc(C2C(=O)N(C3CCC(C)CC3)CC(=O)N2CCc2ccccc2)cc1OC (centres undefined)	–	–	·	·	·
COc1ccc2ncc3c(-c4ccccc4)nn(-c4ccc(C)c(C)c4)c3c2c1	–	·	·	·	·
O=C(NNC(=O)c1cccc(S(=O)(=O)N2CCN(c3ccccc3)CC2)c1)c1ccc(Cl)cc1	–	·	–	–	11µM
COc1cccc(CCNc2ncnc3c2nnn3C)c1	–	–	·	·	·
O=S(=O)(c1ccc(=S)[nH]c1)N1CCN(Cc2ccccc2)CC1	·	-66	–	–	–[15.4 µM]
Cc1ccc(-n2c(SCC(N)=O)nc3c(oc4ccccc43)c2=O)cc1C	–	·	·	·	·
CCOc1cc(/C=C2/NC(=O)N(CC(=O)Nc3cccc(C)c3)C2=O)ccc1OCC(N)=O	–	–	–	–	–[15.4 µM]
O=C(CCCCCCCCC#CI)Oc1ccccc1	·	–	·	·	·
Cc1ccc(C(=O)NC2CCCCCC2)o1	–	–	-140%	–	?
O=C(Nc1cccc(S(=O)(=O)C(F)F)c1)c1ccc(Cl)c(S(=O)(=O)N2CCOCC2)c1	–	–	–	28µM	–
O=C(CCCn1c(=S)[nH]c2cc3c(cc2c1=O)OCO3)NCc1ccco1	–	-64	–	–	–[15.4 µM]
COc1cc2c(cc1OC)C(C)N(C(=O)c1cc3c(s1)-c1c(C)cccc1OC3)CC2 (centres undefined)	–	·	–	35µM	–
Cc1nc2ccccn2c(=O)c1NC(=O)c1ccc(C(F)(F)F)cc1	–	–	·	·	·
O=C(COC(=O)c1ccco1)Nc1nc2c(F)c(F)c(F)cc2s1	–	–	–	–	–
CCC(=O)N1CCc2cc(Br)cc(S(=O)(=O)NCCN3CCCC3)c21	–	–	–	–	–
O=C(COc1ccccc1)Nc1ccccc1C(=O)OCc1cc(=O)n2nc(C3CC3)sc2n1	–	–	·	·	·
CC1CC(C)CN(C(=O)CCCn2c(=S)[nH]c3ccccc3c2=O)C1 (centres undefined)	–	-97	–	–	–
CC(=O)OCP(C)(=O)COC(C)=O	–	–	-121%	–	–
O=C1C(=O)c2c(C(=O)c3ccccc3)coc2-c2ccccc21	–	-78	–	–	–
CC1CN(c2ncc(/C=N/NC(=O)c3ccccc3O)s2)CC(C)O1 (centres undefined)	–	-73	–	?	–[15.4 µM]
